NPC1 promoter act = activators of NPC1 promoter. Huh7 NPC1 promoter luciferase reporter, 24 h. Potency, µM (series often up to 9.22 µM), usual class: activators. actives 2.4% (n = 320,000). AID 485313; also: nearly all actives have a fitted effect of over 60% in size
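Stably transfected Huh7 (NPC1 promoter→luciferase), 1500 cells/well in Opti-MEM + 10% FBS, 2 h settle, then compound 24 h at 37 °C. Luminescence after 10 min with Amplite reagent.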
ELG1 genotoxic = inducers of genotoxicity in HEK293T ELG1-luciferase cells | Potency, µM (series often up to 46 µM), usual class: activators | HEK293T ELG1-luciferase reporter, luminescence, 16 h | actives 1.3% (n = 330,000); also: nearly all actives have a fitted effect of over 60% in size
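Screening used a luciferase reporter fused to human ELG1 in HEK293T cells. Luminescence was read on a CCD plate imager after 16 hr exposure and 30 min ONE-Glo incubation.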
FLuc counter = counter-screen for miR-21 project: firefly luciferase inhibitors or activators; purified FLuc, Km substrates, luminescence inhibition; AID 588342; P08659; Potency, µM (doses to about 57.5 µM), most hits filed as inhibitors; actives 6.9% (n = 360,000); also: nearly all actives have a fitted effect of over 55% in size
Target sequence (P08659 whole entry, looked up): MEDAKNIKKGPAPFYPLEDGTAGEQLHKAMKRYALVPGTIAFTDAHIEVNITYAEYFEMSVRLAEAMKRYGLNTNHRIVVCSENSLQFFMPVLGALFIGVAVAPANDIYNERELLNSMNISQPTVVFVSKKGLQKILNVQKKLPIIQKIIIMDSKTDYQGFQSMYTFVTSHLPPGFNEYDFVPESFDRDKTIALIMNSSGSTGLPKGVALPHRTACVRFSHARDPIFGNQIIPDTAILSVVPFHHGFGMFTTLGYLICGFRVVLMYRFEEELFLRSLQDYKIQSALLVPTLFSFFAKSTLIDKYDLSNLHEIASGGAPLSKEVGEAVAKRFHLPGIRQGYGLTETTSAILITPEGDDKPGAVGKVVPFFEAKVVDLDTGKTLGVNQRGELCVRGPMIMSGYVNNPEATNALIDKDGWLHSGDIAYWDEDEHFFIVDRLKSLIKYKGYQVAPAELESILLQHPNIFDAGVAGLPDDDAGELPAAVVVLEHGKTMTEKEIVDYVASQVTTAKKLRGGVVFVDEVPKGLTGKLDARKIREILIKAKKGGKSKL
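Biochemical qHTS of compounds, final roughly 60 µM downward over six points, against 10 nM purified firefly luciferase using Km concentrations of substrates (10 uM D-luciferin, 10 uM ATP) in Tris acetate pH 7.5 buffer; luminescence output.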
Rab9 prom act = activates the Rab9 promoter | actives 2.8% (n = 320,000) | AID 485297 | Huh7 Rab9 promoter-luciferase reporter, luminescence, 24 h | Potency, µM (top dose mostly 9.22 µM), hits mostly activators; also: nearly all actives have a fitted effect of over 60% in size
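Measured in stably transfected Huh7 cells bearing a Rab9 promoter–luciferase construct: 24 h compound treatment at 37 °C, followed by luminescence detection.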
uPA generation = blocks generation of uPA at the cell surface; cell surface uPA generation assay, qHTS; Potency, µM (titrated, usually from 38.3 µM), hits mostly inhibitors; actives 0.31% (n = 330,000); AID 540303; active = well fitted inhibition curve with a large enough effect; inconclusive = small, poorly fitted or top-dose-only effect; inactive = no such curve, though single readings can be large or run the other way; tested in mouse RAW 264.7 cells; also: nearly all actives have a fitted effect of over 55% in size
SMN2 splice up = enhancers of SMN2 splice variant expression | HEK293 SMN2-luciferase splicing reporter, luminescence, 30-36 h | Potency, µM (doses to about 46.1 µM), actives largely listed as activators | actives 2.8% (n = 210,000) | AID 1458; also: nearly all actives have a fitted effect of over 55% in size
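qHTS luciferase splicing reporter: luminescence rises when SMN2 exon 7 is included in transfected HEK293 cells. Compound exposure lasted 30-36 h at 37C, with 4.5 mM final sodium butyrate as control, followed by a ONE-Glo read.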
Hits are given with their value. Sampled rows, rich in hits. Any-hit rate of the full collection: about 7.3%. Unless noted, calls follow the shape of the dose curve; as a rule, active = well fitted curve in the direction sought with a large enough effect; inconclusive = small, poorly fitted or top-dose-only effect, or another doubt; inactive = no such curve, though single readings can be large; an effect the other way counts as inactive or inconclusive.

What do the screens show for `O=C(Nc1nnc(C2CC2)s1)c1ccco1`?
NPC1 promoter act: inconclusive; ELG1 genotoxic: inconclusive; FLuc counter: inconclusive; Rab9 prom act: 3.2µM; uPA generation: inactive; SMN2 splice up: inactive

How did CC(=N\NC(=O)c1ccccc1)/C(=N/O)C(=O)Nc1ccccc1 do in these assays?
NPC1 promoter act: inactive; ELG1 genotoxic: inactive; FLuc counter: inactive; Rab9 prom act: inactive; uPA generation: inactive

How did N#C/C(C(=O)Nc1ccc(Cl)cc1)=C(/S)Nc1ccccc1 do in these assays?
NPC1 promoter act: inactive; ELG1 genotoxic: inactive; FLuc counter: 15µM; Rab9 prom act: inactive; uPA generation: inactive

How did Cc1nnc(NC(=O)c2ccccc2-c2ccccc2C(=O)O)s1 do in these assays?
NPC1 promoter act: inactive; ELG1 genotoxic: inactive; FLuc counter: inactive; Rab9 prom act: inactive; uPA generation: inactive

Results for Cc1ccc(NC(=S)Nc2ccccn2)c(C)c1 ?
NPC1 promoter act: inconclusive; ELG1 genotoxic: inconclusive; FLuc counter: 8.5µM; Rab9 prom act: 2.8µM; uPA generation: inactive

How did COc1ccc(-c2noc(-c3ccc(N4CCN(c5ccc(OC)cc5)CC4)c([N+](=O)[O-])c3)n2)cc1 do in these assays?
FLuc counter: inactive

Results for O=C1COc2ccc(-c3cc(-c4ccc(Cl)cc4)c4c(n3)-c3ccccc3OC4)cc2N1 ?
FLuc counter: inactive; SMN2 splice up: inactive

What do the screens show for `O=C(Nc1cccc(Cl)c1)Nc1csc([N+](=O)[O-])c1`?
NPC1 promoter act: inactive; ELG1 genotoxic: inactive; FLuc counter: 19µM; Rab9 prom act: inactive; uPA generation: inactive

How did COc1cc(OC)cc(-c2cc3ccc(OC)cc3cn2)c1 do in these assays?
NPC1 promoter act: inconclusive; ELG1 genotoxic: inconclusive; FLuc counter: 0.27µM; Rab9 prom act: inconclusive; uPA generation: 3.5µM

Results for CC(=O)Nc1ccc2c(c1)ncn2-c1ccc(C)cc1 ?
NPC1 promoter act: 1.1µM; ELG1 genotoxic: 9.2µM; FLuc counter: 5.4µM; Rab9 prom act: 1.8µM; uPA generation: inactive; SMN2 splice up: 8.9µM

Results for Cc1cccc(NC(=O)C(=O)C2C(=O)Nc3ccccc32)c1 (centres undefined) ?
NPC1 promoter act: inactive; ELG1 genotoxic: inactive; FLuc counter: 15µM; Rab9 prom act: inactive; uPA generation: inactive

What do the screens show for `COc1ccc(C(=O)c2oc3ccccc3c2NC(=O)c2cccc(OC)c2)cc1`?
FLuc counter: inactive; SMN2 splice up: inactive

Results for COc1cccc(-c2noc(COc3ccccc3Cl)n2)c1 ?
FLuc counter: 11µM; SMN2 splice up: inconclusive

Results for C=CCNC(=O)c1ccc2c3n(nc2c1)-c1ccc(Cl)cc1CO3 ?
uPA generation: 5µM

How did Cc1ccccc1Nc1nc(N)nc(CSc2nc3ccccc3s2)n1 do in these assays?
NPC1 promoter act: inactive; ELG1 genotoxic: inactive; FLuc counter: inactive; Rab9 prom act: inactive; uPA generation: inactive; SMN2 splice up: inactive

What do the screens show for `Cc1ccc(C)c(CN2CCCN(Cc3ccccc3C)S2(=O)=O)c1`?
FLuc counter: inactive

What do the screens show for `O=C(CSc1nnc(NC(=O)c2ccccc2[N+](=O)[O-])s1)NC1CCCC1`?
uPA generation: inactive

How did Cc1cc(C(=O)CSc2nc3ccc(Cl)cc3[nH]2)c(C)n1C do in these assays?
NPC1 promoter act: inactive; ELG1 genotoxic: inactive; FLuc counter: inactive; Rab9 prom act: inactive; SMN2 splice up: inactive

How did CNC(=O)N(O)C1N(NC(=O)Nc2cccc3ccccc23)C(=S)SC1(C)C (centres undefined) do in these assays?
NPC1 promoter act: inactive; ELG1 genotoxic: inactive; FLuc counter: inactive; Rab9 prom act: inactive; uPA generation: inactive; SMN2 splice up: 7.1µM

Results for O=C(NC1CCCCC1)C(=S)NCCc1ccccc1 ?
NPC1 promoter act: inactive; ELG1 genotoxic: inactive; FLuc counter: inconclusive; Rab9 prom act: inactive; uPA generation: inactive; SMN2 splice up: inconclusive

What do the screens show for `CCCOc1ccc(-c2nc(=S)[nH][nH]2)cc1`?
NPC1 promoter act: inactive; ELG1 genotoxic: inconclusive; FLuc counter: inconclusive; Rab9 prom act: inconclusive; SMN2 splice up: 13µM

What do the screens show for `Nc1ccc(Nc2nc3ccccc3[nH]2)cc1`?
NPC1 promoter act: inactive; ELG1 genotoxic: inactive; FLuc counter: inactive; Rab9 prom act: inactive; uPA generation: inactive

How did CCn1c(O)c(N=NC(=O)c2cccs2)c2ccccc21 do in these assays?
NPC1 promoter act: inconclusive; ELG1 genotoxic: inactive; FLuc counter: 17µM; Rab9 prom act: inactive; SMN2 splice up: inactive

Results for CCOC(=O)c1cnc2c(ccc3ccccc32)c1NCCO ?
NPC1 promoter act: inactive; ELG1 genotoxic: inactive; FLuc counter: inconclusive; Rab9 prom act: inactive; uPA generation: inactive; SMN2 splice up: inactive

Results for CCc1ccccc1NC(=O)[C@H](Cc1ccccc1)N1Cc2ccccc2C1=O ?
FLuc counter: inactive; SMN2 splice up: inactive

What do the screens show for `O=C(O)COc1cccc(NC(=O)c2ccccc2)c1`?
NPC1 promoter act: inactive; ELG1 genotoxic: inactive; FLuc counter: inconclusive; Rab9 prom act: inactive; uPA generation: inactive; SMN2 splice up: inactive

Results for O=C1CS(=O)(=O)C2(C(=O)N(Cc3ccccc3Cl)c3ccccc32)N1c1ccc(F)cc1 (centres undefined) ?
FLuc counter: inactive

Results for O=C(CCN1C(=O)C2CCCCC2C1=O)Nc1nc2ccc(F)cc2s1 (centres undefined) ?
NPC1 promoter act: 0.63µM; ELG1 genotoxic: inconclusive; FLuc counter: 0.85µM; Rab9 prom act: 0.4µM; uPA generation: inactive

How did Cc1ccc(-c2noc(-c3cc4ccccc4oc3=O)n2)cc1 do in these assays?
NPC1 promoter act: inactive; ELG1 genotoxic: inconclusive; FLuc counter: 6µM; Rab9 prom act: inactive; uPA generation: inactive; SMN2 splice up: inactive

How did COc1ccc(NC(=O)/C=C/c2ccco2)cn1 do in these assays?
NPC1 promoter act: 3.2µM; ELG1 genotoxic: inconclusive; FLuc counter: 21µM; Rab9 prom act: 4µM; uPA generation: inactive; SMN2 splice up: 13µM

Results for Cc1ccc(C(=O)O/N=C(\N)c2ccccn2)c(Cl)c1 ?
NPC1 promoter act: inconclusive; ELG1 genotoxic: inconclusive; FLuc counter: 0.019µM; Rab9 prom act: 0.71µM; uPA generation: inconclusive

How did CCOc1cc(Cl)c(NC(=O)c2ccco2)cc1OCC do in these assays?
NPC1 promoter act: inactive; ELG1 genotoxic: inactive; FLuc counter: inactive; Rab9 prom act: inactive; uPA generation: inactive; SMN2 splice up: inactive

Results for O=C(O)CN1C(=O)/C(=C/c2ccsc2)SC1=S ?
NPC1 promoter act: inactive; ELG1 genotoxic: inactive; FLuc counter: 19µM; Rab9 prom act: inactive; uPA generation: inactive; SMN2 splice up: inactive

Results for O=C(COC(=O)C1CCCCC1)Nc1ccccc1OC(F)F ?
NPC1 promoter act: inactive; ELG1 genotoxic: inactive; FLuc counter: 24µM; Rab9 prom act: inactive; uPA generation: inactive; SMN2 splice up: inactive

Compound activity deposited in PubChem BioAssay by National Center for Advancing Translational Sciences (NCATS).
